One assay deals with CRL-7250. Kind of assay: Cytotoxic Profiling of Annotated Libraries Using Quantitative High-Throughput Screening (AID 1296008). Further: potency means the concentration at half of the fitted maximal effect. On max response: on the % scale 0 is the no-effect control and ±100 the full control effect. The following applies: Five cell lines viability, CellTiter-Glo ATP luminescence, 48-72 h; max response: hits give low values. Summed up:
(§1)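 Cytotoxicity was measured as CellTiter-Glo ATP luminescence, read after 10 min at room temperature. Compound treatment of the cells lasted 48 or 72 hr at 37 degrees Celsius in a qHTS format.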
In general terms: ATP-based viability assays read luminescence as a measure of living cells.

The subject of a further assay is HEK293. The assay is described as above. As to conditions: Five cell lines viability, CellTiter-Glo ATP luminescence, 48-72 h; max response: hits give low values. Summed up:
as §1

The next assay relates to PC15. Kind of assay: qHTS profiling for inhibitors of Plasmodium falciparum proliferation (AID 504749).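 Further: 0% = DMSO vehicle and full inhibition = artemisinin control.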 The following applies: P. falciparum in erythrocytes, SYBR Green DNA, 72 h; series mostly up to 28.7 µM. An outline of the steps:
(§2)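 Three-day growth assay of blood-stage parasites in erythrocytes (0.3% parasitemia, 2.5% hematocrit) at 37 C, 5% CO2, quantified by SYBR Green DNA staining after overnight detergent lysis.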
On the technique in general: Quantitative high-throughput screening tests each substance at several concentrations.

Another assay relates to PC49. The assay is described as above. As to conditions: P. falciparum in erythrocytes, SYBR Green DNA, 72 h; series mostly up to 28.7 µM. An outline of the steps:
as §2

The subject of a further assay is SC27B. The assay is described as above. As to conditions: P. falciparum in erythrocytes, SYBR Green DNA, 72 h; series mostly up to 28.7 µM. An outline of the steps: as §2
Another assay concerns TAB109. The description is as above. As to conditions: P. falciparum in erythrocytes, SYBR Green DNA, 72 h; series mostly up to 28.7 µM. Summed up:
as §2

The subject of a further assay is TAB113. Described as above. As to conditions: P. falciparum in erythrocytes, SYBR Green DNA, 72 h; series mostly up to 28.7 µM. Summed up:
as §2

The subject of a further assay is TAB165. Described as above. The following applies: P. falciparum in erythrocytes, SYBR Green DNA, 72 h; series mostly up to 28.7 µM. An outline of the steps:
as §2

Where “and” joins values, the source holds several entries; their conditions need not be identical. Equal values may be shown once. Inconclusive results are not listed. The source holds several records for some structures; these can differ, active in one and inactive in another. Unmarked numbers belong to inactive results. Calls of active or inactive are those of the source. The call rests on the fitted dose curve; in most records, active means well fitted inhibition curve with a large enough effect; inconclusive means small, poorly fitted or top-dose-only effect; inactive means flat fitted curve, though single readings scatter.
Further: nearly all actives have a fitted effect of over 60% in size.

For `COc1ccc(-c2cc3c(C)nc(N)nc3n(C3CCC(OCCO)CC3)c2=O)cn1` (centres undefined), the Potency in the assay with CRL-7250 is 23.5 nM (active) and 231 nM (active); in the assay on HEK293, 66.2 nM (active) and 411 nM (active).

As for `CCS(=O)(=O)c1cccc(-c2cc(C(=O)NC3CCN(C)CC3)c(C)c3[nH]c4ncc(C)cc4c23)c1`, the Potency is 1.28 µM (active) in the assay on CRL-7250; 1.87 µM (active) and 2.02 µM (active) with HEK293.

In the case of `C1=CCOCc2cc(ccc2OCCN2CCCC2)Nc2nccc(n2)-c2cccc(c2)OCC1`, the values for the Potency with CRL-7250 and with HEK293 were 8.33 µM (active) and 3.32 µM (active), respectively.

For `CCOC(=O)C1=C(C)NC2=C(C(=O)CC(C)(C)C2)C1c1ccc(-c2ccccc2)cc1` (centres undefined), the Potency in the assay on CRL-7250 is 26.4 µM (active) and 10.3 µM (active); with HEK293, 16.6 µM (active) and 2.91 µM (active).

Turning to `COc1cccc2c(NCc3ccccc3)nc(-n3c(N)nc4ccccc43)nc12`, the Potency in the assay on CRL-7250 is 8.33 µM (active); with HEK293, 7.43 µM (active) and 11.6 µM (active).

For the compound `CC(C)c1cc(-c2n[nH]c(=O)n2-c2ccc3c(ccn3C)c2)c(O)cc1O`, the Potency in the assay with CRL-7250 is 148 nM (active) and 103 nM (active); in the assay with HEK293 it was 46.9 nM (active) and 41.1 nM (active).

For the compound `OCCCNc1cc(-c2ccnc(Nc3cccc(Cl)c3)n2)ccn1`, the Potency with CRL-7250 is 46.9 nM (active) and 146 nM (active); with HEK293, 209 nM (active) and 231 nM (active).

Take `Nc1ccccc1NC(=O)c1ccc(CNC(=O)OCc2cccnc2)cc1`: the Potency with CRL-7250 was 9.2 µM (active); with HEK293 it was 7.43 µM (active) and 6.51 µM (active).

`COc1cc2c(cc1-c1c(C)noc1C)ncc1[nH]c(=O)n([C@H](C)c3ccccn3)c12`: the Potency is 3.26 µM (active) in the assay with CRL-7250; 5.26 µM (active) and 4.11 µM (active) with HEK293.

In the case of `CC(C)c1nn(-c2c(Cl)cccc2Cl)c2nc(Cc3ccc(OCCO)cc3)[nH]c(=O)c12`, the Potency in the assay with CRL-7250 was 0.0291 µM (active); with HEK293, 59 nM (active) and 36.6 nM (active).

Turning to `Cn1cc(-c2ccncc2)c(-c2ccc(OCc3ccc4ccccc4n3)cc2)n1`, the Potency in the assay with CRL-7250 is 2.64 µM (active); in the assay on HEK293, 3.72 µM (active) and 20.6 µM (active).

On to `NC(=O)c1c(OCc2c(F)cc(Br)cc2F)nsc1NC(=O)NCCCCN1CCCC1`, for which the Potency with CRL-7250 was 4.69 µM (active) and 8.2 µM (active); in the assay on HEK293, 14.8 µM (active).

Regarding `CCCn1c(=O)c2[nH]c(-c3cnn(Cc4cccc(C(F)(F)F)c4)c3)nc2n(CC)c1=O`, the max response in the assay with CRL-7250 is -9.35%. The call in the assay with HEK293 was inactive.

For `O=C(O)[C@H](Cc1c[nH]c2ccccc12)N1C(=O)c2ccccc2C1=O`, the result in the assay with CRL-7250 and in the assay on HEK293 was inactive.

With `CCN(CC)CCNC(=O)c1ccc2nc(-c3ccccc3)c(-c3ccc(CN4CCC(n5c(=O)[nH]c6ccccc65)CC4)cc3)nc2c1`, the Potency is 9.35 µM (active) in the assay on CRL-7250; 2.96 µM (active) and 8.2 µM (active) with HEK293.

For the compound `CC(=O)Nc1nc(C)c(-c2ccc(Cl)c(S(=O)(=O)NCCO)c2)s1`, the Potency in the assay on CRL-7250 is 1.66 µM (active) and 13 µM (active); with HEK293, 4.18 µM (active) and 11.6 µM (active).

For the compound `OCc1ccc(-c2ccc(-c3ccc(CO)s3)o2)s1`, the max response with CRL-7250 was -8.37%. Further, the Potency in the assay on HEK293 is 0.142 µM (active).

In the case of `COc1cc2c(NC3CCN(C(C)C)CC3)nc(C3CCCCC3)nc2cc1OCCCN1CCCC1`, the Potency is 8.33 µM (active) and 4.11 µM (active) with CRL-7250; 7.43 µM (active) and 5.8 µM (active) in the assay with HEK293.

For `O=C(O)c1ccc2c(c1)nc(Nc1cccc(Cl)c1)c1ccncc12`, the Potency in the assay with CRL-7250 was 14.6 µM (active); with HEK293, 10.3 µM (active).

Regarding `c1cc(-c2cnn3cc(-c4ccc(OCCN5CCCCC5)cc4)cnc23)ccn1`, the Potency with CRL-7250 was 6.62 µM (active); in the assay on HEK293, 3.32 µM (active).

In the case of `Cc1cc(Nc2cc(N3CCN(C)CC3)nc(C=Cc3ccccc3)n2)n[nH]1`, the Potency in the assay on CRL-7250 was 5.4 µM (active); in the assay on HEK293 it was 7.62 µM (active).

`N#CCNC(=O)c1ccc(-c2ccnc(Nc3ccc(N4CCOCC4)cc3)n2)cc1`: the Potency in the assay with CRL-7250 was 7.43 µM (active) and 6.51 µM (active); in the assay on HEK293, 18.7 µM (active) and 23.1 µM (active).

Regarding `Nc1cccc(-c2cc3c(Oc4cccc(O)c4)ncnc3[nH]2)c1`, the Potency in the assay on CRL-7250 was 14.8 µM (active); in the assay on HEK293, 20.9 µM (active) and 18.4 µM (active).

On to `O=C(Cc1ccc(-c2ccc(OCCN3CCOCC3)cc2)cn1)NCc1ccccc1`, for which the Potency in the assay on CRL-7250 was 23.5 nM (active) and 1.3 µM (active); in the assay on HEK293, 14.8 nM (active) and 184 nM (active).

`CC[C@@H]1C(=O)N(C)c2cnc(Nc3ccc(C(=O)NC4CCN(C)CC4)cc3OC)nc2N1C1CCCC1`: the Potency with CRL-7250 is 2.64 µM (active); in the assay with HEK293, 0.0166 µM (active).

Regarding `CNC(=O)CN1CCC(Oc2cc3c(Nc4cccc(Cl)c4F)ncnc3cc2OC)CC1`, the max response in the assay on CRL-7250 was -5.68% and -4.5%; in the assay with HEK293, 1% and -0.0643%.

Consider `Cn1c2ccccc2c2c3c(c4c5ccccc5n(CCC#N)c4c21)CNC3=O`, for which the Potency in the assay on CRL-7250 was 14.6 µM (active); with HEK293, 2.35 µM (active) and 7.31 µM (active).

On to `Clc1cccc(-n2nnnc2NCc2ccccc2Oc2ccccn2)c1Cl`, for which the outcome in the assay on CRL-7250 was inactive. In addition, the max response with HEK293 is -13.7% and -15.5%.

Take `Clc1ccc2ncc(-c3cccc(NC4CNC4)n3)n2c1`: the compound was classed as inactive with CRL-7250. Also, in the assay on HEK293, the Potency was 18.7 µM (active) and the compound was classed as inactive.

Take `C[C@H]1C[C@@H]2[C@@H]([C@@H](O)C[C@@]3(C)[C@H]2CC[C@]3(O)C(=O)CO)[C@@]2(C)C=CC(=O)C=C12`: the Potency result with PC15, with PC49, in the assay on SC27B, in the assay on TAB109, with TAB113 and in the assay with TAB165 was “inactive” throughout. Further, the values for the max response with CRL-7250 and in the assay with HEK293 were -0.811% and -9.41%, respectively.

In the case of `Cn1c(=O)n(-c2ccc(C(C)(C)C#N)cc2)c2c3cc(-c4cnc5ccccc5c4)ccc3ncc21`, the Potency in the assay with CRL-7250 was 259 nM (active) and 235 nM (active); in the assay on HEK293, 326 nM (active) and 26.4 nM (active).

(Values after PubChem BioAssay (NCATS).)
